# Source: PubChem BioAssay (NCI)
# This is part of a sample that, as a whole, favours compounds with a hit. Of some 79,000 tested, about 15% had one in any assay. Unmarked numbers belong to inactive results. Calls of active or inactive are those of the source. Cut-off read from the data, not from the text of the source: active = growth inhibition above about 70%; inactive = the rest. Where a SMILES comes first, the peptide text is derived from it.
# Experiments:
# [1] = NCI Yeast Anticancer Drug Screen. Data for the rad50 strain (AID 155);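 note: 0% = growth of vehicle-only cultures of the same strain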; conditions: S. cerevisiae rad50 strain growth inhibition; at 50.0 µM; active compounds read high
# In short: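 Cells are treated with compound, grown, and their growth is then scored against vehicle-only cultures of the same repair-deficient yeast strain.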
# [2] = NCI Yeast Anticancer Drug Screen. Data for the mec2-1 strain (AID 157); conditions: S. cerevisiae mec2-1 strain, at 50.0 µM, active compounds read high
# In short: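 mec2-1 yeast strain, carrying an alteration in DNA damage repair or cell cycle control, was exposed to compounds; growth inhibition was measured relative to vehicle-treated controls.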
# [3] = NCI Yeast Anticancer Drug Screen. Data for the sgs1 mgt1 strain (AID 161);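 note: 0% = growth of cultures given vehicle only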; conditions: S. cerevisiae sgs1 mgt1 strain, at 50.0 µM, active compounds read high
# In short: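 Yeast cells carrying a defined DNA-repair defect were exposed to test compounds. Growth inhibition was measured relative to vehicle-treated controls.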
# [4] = NCI Yeast Anticancer Drug Screen. Data for the cln2 rad14 strain (AID 165);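 note: 0% = growth equal to vehicle treated cultures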; conditions: S. cerevisiae cln2 rad14 strain, at 50.0 µM, active compounds read high
# In short: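 Yeast carrying cln2 and rad14 alterations (cell cycle control and DNA damage repair) were exposed to compounds. Growth inhibition was measured against vehicle-treated controls.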
# [5] = NCI Yeast Anticancer Drug Screen. Data for the bub3 strain (AID 167); conditions: S. cerevisiae bub3 mutant strain, at 50.0 µM, active compounds read high
# In short: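 Part of a panel of yeast mutants defective in DNA damage repair or cell cycle regulation. Each strain is grown with compound, and inhibition is calculated relative to solvent-treated cultures.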
# [6] = NCI Yeast Anticancer Drug Screen. Data for the mlh1 rad18 strain (AID 175); conditions: S. cerevisiae mlh1 rad18 strain growth inhibition; at 50.0 µM; active compounds read high
# In short: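 Growth inhibition of the yeast strain was measured after compound exposure and expressed relative to vehicle-treated controls. The strain carries defined defects in DNA damage repair.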
Compound,growth inhibition [1],growth inhibition [2],growth inhibition [3],growth inhibition [4],growth inhibition [5],growth inhibition [6]
CCc1cccc(C(C)C)c1NC(=O)C(=O)C(CC(=O)Nc1ccc(Cl)c(Cl)c1)C(=O)OC (stereo not drawn),-1.85%,3.6%,-2.65%,15.8%,14.8%,7.7%
Nc1c(S(=O)(=O)O)cc2cc(S(=O)(=O)O)ccc2c1N,9.9%,-12.6%,6%,-15.7%,17.8%,24.9%
Cc1ccc2nc(-c3ccc(N=NNc4ccc(-c5nc6ccc(C)c(S(=O)(=O)O)c6s5)cc4)cc3)sc2c1S(=O)(=O)O,23.5%,6.85%,-9.7%,18.2%,12.3%,18.6%
Cc1sc2nc3n(c(=O)c2c1C)N=C(c1ccc(Cl)cc1)CS3,6.6%,-11.2%,-6.65%,9.2%,-0.8%,-16.2%
COc1ccc(CCNC(=O)C(Sc2ccccn2)c2ccccc2)cc1OC (stereo not drawn),20.6%,-29.4%,5.35%,23.1%,30.6%,27.8%
COc1cc2c(cc1OC)[C@H](C)N1CCc3cc(OC)c(OC)cc3[C@@H]1C2,2.1%,-29.6%,6.65%,14.3%,9.45%,-37%
COC(=O)/C=C/c1ccccc1,17.4%,-14.3%,-15.6%,-1.2%,-27.9%,19.4%
CC(C)(C)C(=O)C(=O)O,19.9%,-13.2%,-3.7%,1.15%,-8.5%,14.6%
COc1n[nH]c(N)n1,8.3%,12.8%,3.8%,22.8%,25.6%,20.2%
CC1=C(C(=O)Nc2ccc(C)cc2)C(c2cccc([N+](=O)[O-])c2)C(C(=O)Nc2ccc(C)cc2)=C(C)N1,14.9%,24.3%,22.5%,13.8%,41%,4.35%
ON1c2ccccc2-c2ccccc2C1(c1ccccc1)c1ccccc1,95.8% (active),96.6% (active),78.7% (active),69.8%,71.5% (active),97.3% (active)
O=C[C@H](O)CO,26.4%,-20.1%,17.2%,-1.8%,8.8%,17.4%
O=[N+]([O-])c1ccc(CN2CCC(C(=S)Nc3ccccc3)=C2c2ccccc2)cc1,9.6%,0.3%,8.8%,9.05%,-1.2%,12.4%
O=C(NC[N+]12CCO[B-]1(c1ccccc1)OCC2)c1ccccc1O (stereo not drawn),25.9%,-8.4%,4.7%,13.3%,-0.75%,10.5%
CCOC(CCl)(NC(C)=O)C(=O)OC (stereo not drawn),-0.5%,-9.7%,-9.55%,-8.75%,4.3%,-8.1%
CSc1ccc(NC(=O)SCc2ccccc2)cc1,-3.5%,5.15%,1%,-2.7%,15.9%,8.55%
CC(C)(C)SCC(=O)O,-21.6%,-19.6%,-24.8%,19.5%,6.75%,1.55%
CN(C)CSCCO,-2.8%,-1.5%,-5.7%,-14.8%,-5.1%,0.45%
CCC(=O)Oc1cccc(C)c1,13.8%,-8.4%,2.05%,-10.6%,4.2%,-15.4%

Compound,growth inhibition [1],growth inhibition [2],growth inhibition [3],growth inhibition [4],growth inhibition [5],growth inhibition [6]
O=C(CN1C(=O)c2ccccc2C1=O)OCC1CCCN2CCCCC12 (stereo not drawn),16.6%,-3.3%,4.9%,-3.55%,-6.25%,-29.4%
O=c1c2ccccc2ncn1C1OC(CO)C(O)C1O (stereo not drawn),17.6%,-19.1%,-13.9%,4.95%,6.95%,-2.05%
CC(=O)[C@H]1CC[C@H]2[C@@H]3CC[C@@H]4CC(=O)CC[C@]4(C)[C@H]3[C@@H]3O[C@@H]3[C@]12C,-13.2%,5.4%,-11.1%,-46%,-1.1%,7.55%
COc1ccc(NC=O)c(C(=O)CCNC(C)=O)c1,-14.9%,-20.2%,-13.4%,-6.8%,-16.3%,-51.2%
O=S1Nc2ccccc2[C@H]2[C@@H]1[C@H]1O[C@@H]2c2ccccc21 (stereo partly drawn),-3.6%,-5.65%,-23.6%,-27.6%,-6.6%,-0.85%
CCCC(CCO)(CCO)c1ccccc1,16.6%,-30.4%,-9.65%,10.9%,8.1%,-5.7%
CC(=O)c1cccc(C)n1,29.8%,-6.05%,22.1%,18.2%,10.9%,36.7%
COC(=O)C12c3ccccc3C(c3ccccc31)c1c(N=O)ccc(NO)c12,99.2% (active),99.3% (active),99.1% (active),98.7% (active),99% (active),99% (active)
O=Cc1ccc(C(=O)O)cc1,-1.35%,-14.6%,0.25%,-13.2%,-12.8%,-9.6%
COC(=O)[C@@]1(NC(=O)C(CC(=O)OC(C)(C)C)NC(=O)OC(C)(C)C)C[C@H]1C (stereo partly drawn),-48.8%,-28.6%,-33.2%,6.15%,-3.25%,-14%
CCOC(=O)NC(=O)c1cn(CC(=O)NCC(=O)NCC(=O)NCCCN2CCN(CCCNC(=O)CNC(=O)CNC(=O)Cn3cc(C(=O)NC(=O)OCC)c(=O)[nH]c3=O)CC2)c(=O)[nH]c1=O,-5%,2.4%,-6.85%,-23.2%,-1.05%,-15.8%
COc1c(C)c2c(c(C)c1Cl)Oc1c(C=O)c(O)c(Cl)c(C)c1C(=O)O2,55%,25.4%,44.9%,23.6%,29.4%,54.4%
O=C(O)c1ccc(Cl)c(C(=O)O)c1,13.8%,4.65%,26.7%,3.15%,-11.7%,11.8%
c1ccc2cc(N3CCOCC3)ccc2c1,-19.1%,-27.4%,-7.3%,-19.9%,-22.8%,2.3%
CCCCCCCCOC(=O)Nc1ccc(S(=O)(=O)CC)cc1,-3.3%,-7.2%,-23.3%,-31.9%,-2.15%,-22.2%
Cc1ccc2c(c1)SC(c1cc3c(cc1Br)OCO3)S2 (stereo not drawn),-10.7%,-22.1%,4.65%,34.9%,32.5%,-18.4%
CC(C)CC(NC(=O)C(CCC(=O)O)NC(=O)CNC(=O)CNC(=O)C(CO)NC(=O)C(CC(C)C)NC(=O)C(NC(=O)C(CO)NC(=O)C(C)NC(=O)C(CCCNC(=N)N)NC(=O)C(C)NC(=O)CN)C(C)C)C(=O)NC(CC(=O)O)C(=O)NC(CCCNC(=N)N)C(=O)NC(Cc1c[nH]c2ccccc12)C(=O)NC(Cc1ccc(O)cc1)C(N)=O (stereo not drawn) (H-GARASVLSGGELDRWY-NH2; configuration not given here),21.4%,-7.15%,3.25%,8.4%,-5.85%,11.7%
Cc1ccc(C(=O)/C=C\C=C\c2ccccc2)cc1,16.6%,27.7%,41.6%,-3.7%,50.6%,19.8%
COc1cc(-c2cc(O)c(-c3ccc4ccccc4n3)c(=O)[nH]2)cc(OC)c1OC,6.75%,14.6%,1.6%,11.8%,-27.1%,23.4%
